# PubChem BioAssay AID1509 (The Scripps Research Institute Molecular Screening Center, 2009)
# Hit rate of the full screen: of about 220,000 compounds, about 770 (0.35%) were called active. No stated cut-off is given here; in the data, active means activation above about 11%; inactive means the rest. What follows is part of a selection rich in actives, with near analogues and random picks from the rest.
# Biological target: Sphingosine 1-phosphate receptor 4 (Homo sapiens) (UniProt O95977)
# Assay: S1P4 receptor agonists, primary screen, cell-based (AID 1509);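 further: 0% = DMSO vehicle and 100% = reference agonist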
# Details: S1P4-expressing cell line, agonist reporter assay; at 4.98 µM; active compounds read high
# Sequence of Sphingosine 1-phosphate receptor 4 (Homo sapiens) (O95977 whole entry, looked up): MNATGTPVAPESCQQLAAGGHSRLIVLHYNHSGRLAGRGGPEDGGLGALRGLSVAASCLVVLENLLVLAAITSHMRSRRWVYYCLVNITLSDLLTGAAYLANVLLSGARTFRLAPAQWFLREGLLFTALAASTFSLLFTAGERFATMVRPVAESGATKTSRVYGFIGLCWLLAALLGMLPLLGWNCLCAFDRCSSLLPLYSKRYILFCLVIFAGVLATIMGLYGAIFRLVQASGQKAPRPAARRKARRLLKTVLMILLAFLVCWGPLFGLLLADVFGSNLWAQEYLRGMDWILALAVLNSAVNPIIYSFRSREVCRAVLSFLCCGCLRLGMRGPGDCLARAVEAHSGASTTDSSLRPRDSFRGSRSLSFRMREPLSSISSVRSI
row,SMILES,activation
1,CCOc1ccc(N2C(=O)CC(N(CCc3ccc(OC)c(OC)c3)C(=S)Nc3ccccc3)C2=O)cc1 (stereo not drawn),1.87% (inactive)
2,O=C1C(Cc2ccc(O)cc2)NC(=S)N1Cc1ccccc1 (stereo not drawn),0.05% (inactive)
3,O=c1c2ccccc2nnn1CSc1nnnn1-c1ccccc1,0.58% (inactive)
4,O=C(COC(=O)c1ccccc1F)Nc1cc(S(=O)(=O)N2CCOCC2)ccc1N1CCCC1,-0.01% (inactive)
5,Cn1c(SCC(=O)N2CCOCC2)nnc1-c1ccc2ncccc2c1,1.83% (inactive)
6,CCOc1ccc(N2CC(C(=O)N/N=C/c3sccc3C)CC2=O)cc1 (stereo not drawn),-0.25% (inactive)
7,Cc1ccc(S(=O)(=O)NC(=O)Nc2nc(-c3ccc(F)c(F)c3)cs2)cc1,1.19% (inactive)
8,CCCc1nc(SCC(=O)Nc2ccccc2OC)c2c(=O)n(C)c(=O)n(C)c2n1,-0.79% (inactive)
9,O=C(c1cc(-c2cccs2)on1)N1CCCCC1,0.14% (inactive)
10,CN(Cc1ccccc1)C(=O)COC(=O)c1ccccc1Nc1ccccc1,-0.61% (inactive)
11,CC(=O)OC(C(=O)NC1CCCCC1)c1ccccc1 (stereo not drawn),0.59% (inactive)
12,COc1cccc(CN(C)CC(=O)Nc2ccccc2C(=O)Nc2ccccc2)c1,0.57% (inactive)
13,COc1ccc(C2CC(c3cccs3)=NN2c2ccc(F)cc2)cc1OC (stereo not drawn),19.4% (active)
14,CCC1=NN2C(=N)/C(=C/c3cc(C)n(-c4ccccc4)c3C)C(=O)N=C2S1,-0.01% (inactive)
15,c1ccc2c(c1)OCCOCCOCCO2,0.22% (inactive)
16,Cc1cc(NC(=O)CSc2nnc(Nc3ccccc3F)s2)no1,0.31% (inactive)
17,O=C(Nc1nnc(SCc2c(Cl)cccc2Cl)s1)c1cccc([N+](=O)[O-])c1,1.12% (inactive)
18,CC(=O)c1cc(C#N)c(N2CC(C)OC(C)C2)nc1C (stereo not drawn),2.12% (inactive)
19,CCCCOc1ccc(-c2nnc(-c3ccco3)o2)cc1,0.55% (inactive)
20,NC(=O)C1=C[C@H](c2csc3ccccc23)C[C@H](OCc2ccc(CO)cc2)O1,3.3% (inactive)
21,N/C(=N\OC(=O)c1ccc2c(c1)OCO2)c1ccc(Br)cc1,-1.54% (inactive)
22,Cc1ccc(CC(=O)Nc2cccc(C#N)c2)cc1,1.55% (inactive)
23,CS(=O)(=O)c1sc(C(=O)NC(=S)Nc2ccc(OC(F)(F)F)cc2)c2c1C=CCC2,-1.4% (inactive)
24,CCn1nnnc1SCC(=O)c1ccc(C)cc1C,-0.47% (inactive)

row,SMILES,activation
1,CC(C)(C)OC(=O)N1CCC(NC(=O)c2[nH]cnc2C(=O)N[C@@H](Cc2ccccc2)C(=O)OCc2ccccc2)CC1,0.67% (inactive)
2,Cc1nc(-c2nnc(SCC(=O)Nc3cc(C(F)(F)F)cc(C(F)(F)F)c3)n2C)cs1,-0.18% (inactive)
3,CN(C)c1nc(-c2cccnc2)nc(-c2ccc(Cl)cc2)c1C#N,0.37% (inactive)
4,CCOc1ccc(/C(O)=C2\C(=O)C(=O)N(c3ccc(OC)cc3)C2c2ccccc2[N+](=O)[O-])cc1 (stereo not drawn),0.81% (inactive)
5,Cc1ccsc1/C=N/n1c(=S)[nH]nc(C)c1=O,3.22% (inactive)
6,O=C(CN1C(=O)NC(Cc2ccccc2)(Cc2ccccc2)C1=O)NCC1CCCCC1,-1.64% (inactive)
7,O=C(COC(=O)C1CCN(S(=O)(=O)c2ccc3c(c2)OCCO3)CC1)Nc1ccccc1OC(F)F,2.37% (inactive)
8,Cc1ccc(Cn2ccc(NC(=O)c3cc(C(C)C)on3)n2)cc1,-0.1% (inactive)
9,COc1ccc(S(=O)(=O)N2CCN(C(=O)c3cc(C)oc3C)CC2)cc1,0.82% (inactive)
10,CCOc1cnc(-c2c(-c3ccccc3Cl)noc2C)o1,0.62% (inactive)
11,CCn1c(CNC(=O)c2ccc(OC)c(OC)c2)nnc1SCC(=O)Nc1ccccc1,21.5% (active)
12,COc1ccc(/C=C2\N=C3CCCN3C2=O)cc1,0.59% (inactive)
13,Cc1ccccc1OCCC(=O)OCC(=O)NC(C)c1ccccc1 (stereo not drawn),-1.6% (inactive)
14,O=C(CCn1c(SCC(=O)c2ccccc2)nc2ccccc2c1=O)NCc1ccc(F)cc1,0.31% (inactive)
15,CCC(=O)Oc1cccc(C(=O)Nc2ccc(-c3nnc(-c4ccco4)o3)cc2)c1,1.45% (inactive)
16,CCn1c(N)c(Br)c(=O)[nH]c1=O,0.16% (inactive)
17,COc1cc(/C=C/C(=O)OCC(=O)Nc2cccc(Oc3ccccc3)c2)ccc1O,0.15% (inactive)
18,CC(=O)c1ccc(N2CCN(C(=O)c3ccc4nc[nH]c4c3)CC2)cc1,0.76% (inactive)
19,CN(C)S(=O)(=O)c1ccc(Cl)c(NC(=O)COC(=O)CC(NC(N)=O)c2ccc(Cl)cc2)c1 (stereo not drawn),1.79% (inactive)
20,O=C(O)C1C2CC2CN1C(=O)c1ccc(Cl)cc1Cl (stereo not drawn),0.08% (inactive)
21,CC(=O)Nc1ccc(Nc2c3ccccc3nc3ccccc23)cc1,4.18% (inactive)
22,NNC(=O)c1ccc(COCC(F)(F)C(F)F)cc1,-0.58% (inactive)
23,O=C(CSc1nnc(C2CC2)n1Cc1ccccc1)Nc1cccnc1Cl,0.19% (inactive)
24,COC(=O)c1cc(C(=O)N(Cc2ccccc2)c2ccccn2)cc([N+](=O)[O-])c1,1.87% (inactive)

row,SMILES,activation
1,Cc1cc2c(C)nc(N/N=C/c3ccccc3)nc2o1,-1.39% (inactive)
2,NC(=O)c1ccccc1N=Cc1ccc2ccccc2c1,0.55% (inactive)
3,COc1ccc(N2C(=O)C(Cc3ccccc3)NC2=S)cc1 (stereo not drawn),18.3% (active)
4,CC(=O)Nc1ccc(Nc2c([N+](=O)[O-])cc(S(C)(=O)=O)cc2[N+](=O)[O-])cc1,-0.76% (inactive)
5,O=C(COC(=O)c1cc([N+](=O)[O-])ccc1NCc1ccccc1)NC1CCCCC1,15.3% (active)
6,C=CCn1c(SCn2nnc3ccccc3c2=O)nnc1-c1ccc(Cl)cc1,19% (active)
7,Cc1ccc(/C=N/NC(=O)Cn2ccc(C(F)(F)F)n2)o1,1.08% (inactive)
8,CSc1sc(C(=O)NNC(=O)c2ccc(Cl)cc2)c2c1C=CCC2,13.5% (active)
9,COc1ccc(C2CC(c3cccs3)=NN2c2ccccc2)cc1 (stereo not drawn),11.6% (active)
10,CCc1ccc(/C=N/NC(=O)c2ccc(OC3CCCC3)cc2)s1,0.66% (inactive)
11,Cc1ccc(SCC(=O)Nc2ccc3c(c2)OCCO3)cc1,-0.03% (inactive)
12,Cc1ccc2c(c1)nnc1nnc(SCC(=O)O)n12,0.65% (inactive)
13,CC(=O)c1ccc(S(=O)(=O)N2CCN(C(=O)/C=C/c3ccc4ccccc4n3)CC2)cc1,-0.28% (inactive)
14,COc1ccc(C2CC(c3cccs3)=NN2C(=O)CSc2nncs2)cc1OC (stereo not drawn),0.18% (inactive)
15,CC1=CC=CC2=N/C(=N\S(=O)(=O)c3ccc(F)cc3F)c3ccccc3CN12,1.89% (inactive)
16,O=C1C=C(c2ccc(Cl)cc2)C(=O)N1Nc1ccccc1,-3.55% (inactive)
17,COC(=O)c1c(NC(=O)CN2C(=O)NC(CCc3ccccc3)C2=O)sc2c1CCCCC2 (stereo not drawn),0.65% (inactive)
18,Cc1csc(NC(=O)CSc2ccc(-c3ccc(F)cc3)nn2)n1,0.5% (inactive)
19,COCCn1c(SCc2nnc(-c3ccc(OC)c(OC)c3)o2)nc2sc3c(c2c1=O)CCC3,1.63% (inactive)
20,O=S(=O)(NCCc1ccncc1)c1ccccc1,-2.17% (inactive)
21,O=c1cc(N2CCCCC2)c(-c2ccccc2)nn1Cc1cccc(F)c1,0.58% (inactive)
22,CC(=O)NC(=S)Nc1ccc(NC(=O)c2cccnc2)cc1,-0.19% (inactive)
23,Cc1cc(C)c(C#N)c(SCC(=O)NN2CC(=O)N(c3ccccc3F)CC2=O)n1,55.1% (active)
24,O=C(NC1CCCCC1)C1CCCN(S(=O)(=O)c2ccc(Br)s2)C1 (stereo not drawn),1.69% (inactive)

row,SMILES,activation
1,COc1ccc(C(=O)NN2C(=O)C3C(c4ccccc4)C=CC(c4ccccc4)C3C2=O)cc1 (stereo not drawn),-0.98% (inactive)
2,CC1CN(C(=O)c2ccccc2NS(=O)(=O)c2cccc([N+](=O)[O-])c2)CC(C)O1 (stereo not drawn),1.5% (inactive)
3,Cc1nn(CC(=O)Nc2ccc(N(C)C)cc2)c(C)c1[N+](=O)[O-],-0.79% (inactive)
4,O=C(O)/C=C/C(=O)NNc1ccc([N+](=O)[O-])cc1,-0.64% (inactive)
5,COc1ccc(N(CC(=O)NC2CCCC2)C(=O)CS(=O)CC(=O)Nc2ccc3c(c2)OCO3)cc1 (stereo not drawn),1.8% (inactive)
6,Cc1cc(NC(=O)c2cc(-c3cccs3)on2)nn1Cc1ccc(Cl)cc1,13.1% (active)
7,CCC(C)(C)NC(=O)C1c2ccccc2Oc2ccccc21,0.03% (inactive)
8,CC(Oc1ccc(Br)cc1Br)C(=O)NC1CCCC1 (stereo not drawn),14.4% (active)
9,Brc1ccc(-c2n(-c3ccccn3)c3ccccc3[n+]2-c2ccccn2)cc1,-0.47% (inactive)
10,COc1ccc(C2=NN(c3ccccc3)C(c3cccs3)C2)cc1 (stereo not drawn),1.42% (inactive)
11,Cc1cc(C)cc(NC(=O)CSc2ccccc2)c1,-1.04% (inactive)
12,CNC(=O)c1[nH]cnc1C(=O)N[C@@H](CC(C)C)C(=O)OC(C)(C)C,2.22% (inactive)
13,O=C(COC(=O)Cc1ccc(F)cc1)Nc1cc(S(=O)(=O)N2CCOCC2)ccc1N1CCCC1,17.3% (active)
14,CCCCc1ccc(S(N)(=O)=O)cc1,-0.75% (inactive)
15,Cc1cc(C(=O)COC(=O)C2CC2)c(C)n1-c1ccc(F)cc1,1.5% (inactive)
16,O=C(COc1cccc2ccccc12)Nc1cc(S(=O)(=O)N2CCOCC2)ccc1N1CCOCC1,-0.32% (inactive)
17,CC1(C)CC(=O)c2c(n(S(=O)(=O)c3ccccc3)c3ccc(NS(=O)(=O)c4ccccc4)cc23)C1,-0.65% (inactive)
18,O=C(CSc1nnc(Cc2ccccc2)n1-c1ccccc1)N1CCOCC1,-2.13% (inactive)
19,O=C(Nc1ccc(NC(=O)c2ccco2)c(Cl)c1)c1cccc([N+](=O)[O-])c1,1.27% (inactive)
20,COc1ccc(-n2c(C)cc(C(=O)COC(=O)c3cc(OC)c(OC)cc3NC(=O)c3cccs3)c2C)cc1,-0.44% (inactive)
21,COc1ccccc1CNC(=O)CNC(=O)c1cn(-c2ccccc2OC)c(=O)c2ccccc12,16.9% (active)
